Measurements as given in PubChem BioAssay AID488815 (Broad Institute, 2010).
Measured potencies and affinities stand elsewhere. Inconclusive results are not listed. A number with no mark means an inactive call. The rule behind the calls is not given here.

molecular target: CAAX prenyl protease 1 (Saccharomyces cerevisiae (strain ATCC 204508 / S288c)) (UniProt P47154); assay: yeast CAAX protease Ste24 inhibition – biochemical, S. cerevisiae, plate reader, cherry-pick, dose response (AID 488815); details: series mostly up to 10 µM; activity change, negative = inhibition: at the top concentration;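 note: 0% = neutral control wells and -100% = no enzyme wells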
Sequence (P47154 whole entry, looked up): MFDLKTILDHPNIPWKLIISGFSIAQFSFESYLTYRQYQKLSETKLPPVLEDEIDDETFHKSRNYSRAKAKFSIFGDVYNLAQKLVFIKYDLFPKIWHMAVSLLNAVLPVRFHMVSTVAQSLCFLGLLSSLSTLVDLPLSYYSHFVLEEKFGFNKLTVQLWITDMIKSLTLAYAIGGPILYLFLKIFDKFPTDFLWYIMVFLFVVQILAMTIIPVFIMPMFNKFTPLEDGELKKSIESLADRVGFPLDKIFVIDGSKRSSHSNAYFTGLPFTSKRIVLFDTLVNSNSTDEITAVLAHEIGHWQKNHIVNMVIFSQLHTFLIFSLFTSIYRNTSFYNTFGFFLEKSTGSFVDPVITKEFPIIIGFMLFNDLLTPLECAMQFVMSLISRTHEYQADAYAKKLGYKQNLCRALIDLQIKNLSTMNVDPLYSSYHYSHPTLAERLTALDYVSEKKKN

| Compound | activity change, negative = inhibition [%] |
| --- | --- |
| COC(C[C@@H]1O[C@@H]1C(=O)[C@@H](C)OCc1ccccc1)OC | 36.5 |
| COc1ccc(S(=O)(=O)N(CC(=O)N2CCCC2)Cc2ccccc2)cc1 | 18.6 |
| COc1ccc(C)cc1NC(=O)CCC(=O)Nc1ccc2nc(N3CCN(C)CC3)cc(C)c2c1 | -16.4 |
| CCOC(=O)c1c(NC(=O)COc2ccccc2F)sc2c1CC(C)(C)NC2(C)C | -87.1 |
| O=C(O)c1ccc2cccc(Cl)c2c1O | 14 |
| COc1cc2c(cc1OC)C(C)N(C(=O)c1cc3c(=O)oc4ccc(C)cc4c3s1)CC2 (stereo not given) | 15.4 |
| CCC1CCCCN1C(=O)NC(=O)c1ccccc1 (stereo not given) | 29 |
| O=C(Nc1ccc(S(=O)(=O)Nc2ccccc2)cc1)C1COc2ccccc2O1 (stereo not given) | 6.01 |
| O=C1CCCC(O)=C1N=Nc1ccc2ncsc2c1 | -2.85 |
| CC(C)CNC(=O)COc1cccc(C(=O)NCc2ccccc2)c1 | -0.446 |
| O=C(CCNC(=O)N1CC(=O)Nc2ccccc21)NCCc1cccc(F)c1 | 28.2 |
| Cc1cccc(-c2nnc(SCc3ccc(C#N)cc3)n2Cc2ccco2)c1 | 11.9 |
| Cc1nc(N2CCOCC2)c2cc(-c3ccccc3)sc2n1 | 12.8 |
| O=C(c1cnc2n(c1=O)CCS2)N1CCN(C(c2ccccc2)c2ccc(Cl)cc2)CC1 (stereo not given) | 24 |
| NC(=NCCCCCCN=C(N)/N=C(\N)Nc1ccc(Cl)cc1)/N=C(\N)Nc1ccc(Cl)cc1 | 36.9 |
| CCSCCOC(=O)C1=C(C)NC(=O)NC1c1ccccc1 (stereo not given) | 21.6 |
| Cc1ccc2nc(N(CCN(C)C)C(=O)c3ccc4ccccc4c3)sc2c1 | 34.5 |
| COCCN1C(=O)/C(=C/c2ccc(Oc3ccc([N+](=O)[O-])cn3)c(OC)c2)SC1=Nc1ccccc1 | 2.64 |
| COc1ccccc1CC(=O)Nc1ccc2c(C)cc(=O)oc2c1 | -51.4 |
| CN1C(=O)/C(=C/c2cccc(Cl)c2)Sc2ccc(C(=O)N3CCOCC3)cc21 | 31.2 |

| Compound | activity change, negative = inhibition [%] |
| --- | --- |
| Cc1ccc(NC(=O)CCc2ccc(S(=O)(=O)NC3CCCCC3)cc2)cc1 | 36.8 |
| CCn1nc(C)cc1C(=O)NC1CC(C)(C)Cc2c1cnn2-c1cccc(F)c1 (stereo not given) | 22.5 |
| NC(=O)c1nsc(C(=O)N(c2ccccc2F)C(C(=O)NCc2ccccc2)c2ccc(O)cc2)c1N (stereo not given) | -125 |
| COc1cccc2sc3ccc(C#CC4(O)CCCCC4)cc3c(=O)c12 | 17.2 |
| Cc1ccc(OCCN2C(=O)C(=O)c3cc(C)ccc32)cc1 | 14.9 |
| Cc1cccc(N2C(=O)c3cccc4c(N5CCCCC5)c([N+](=O)[O-])cc(c34)C2=O)c1C | 24.1 |
| O=C(CN(C1CCCCC1)C1CCCCC1)N1CCc2ccccc2C1 | 30.3 |
| Cc1cccc(NS(=O)(=O)c2ccc(C)c(C(=O)OCC(=O)Nc3cc(C)on3)c2)c1 | 6.86 |
| COc1ccc(CN2CCN(C(c3ccc(F)cc3)c3ccc(F)cc3)CC2)c(OC)c1OC | 18.6 |
| Cc1cccc2sc(N(CCN(C)C)C(=O)c3ccc4ccccc4c3)nc12 | 2.57 |
| O=c1c(-c2ccccc2)c(O)c2ccccc2n1-c1ccccc1 | 8.18 |
| Cc1ccccc1NS(=O)(=O)c1ccc(C(=O)NCC(c2ccccc2)N(C)C)cc1 (stereo not given) | 11.8 |
| O=C(CC1(O)C(=O)N(C/C=C/c2ccccc2)c2ccccc21)c1ccccn1 (stereo not given) | 12.8 |
| COc1ccc2[nH]c(C(=O)NCCCn3ccnc3)cc2c1 | 40.5 |
| CCOC(=O)c1ccc(NC(=O)N2CCN(Cc3ccccc3)CC2)cc1 | 11.5 |
| CCN(CC)c1ccc(C(=O)c2ccccc2C(=O)O)c(O)c1 | 13 |
| C#CCNC(=O)C1=C[C@@H](C2CCCCC2)C[C@@H](OCc2ccc(CO)cc2)O1 | 6.13 |
| Cc1cccc(N2CCc3c2nc2ccc(Br)cc2c3N)c1 | -23.1 |
| O=C(Nc1ncccn1)c1ccc([N+](=O)[O-])cc1 | 14.3 |
| Cc1ccc(/C=N/NC(=O)c2nnn(-c3nonc3N)c2C(C)C)o1 | 12.8 |
